# Bioassay records (PubChem BioAssay)
# HT1080 IDH1KD tx = kills HT-1080 cells with IDH1 knockdown; HT-1080 IDH1 knockdown viability, ATP luminescence, 48 h; Potency, µM (top dose mostly 46.1 µM), hits mostly cytotoxic; actives 2% (n = 360,000); AID 686971
#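 Viability of IDH1-knockdown HT-1080 fibrosarcoma cells was assessed by CellTiter-Glo after 48 h at 37 °C with titrated compound; concentration-effect curves were classified by fit quality and response size.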
# HT1080NT lethal = kills 2HG-producing HT-1080-NT fibrosarcoma cells. HT-1080-NT fibrosarcoma viability, CellTiter-Glo ATP luminescence, 48 h. actives 1.6% (n = 360,000). Potency, µM (doses to about 46.1 µM), hits mostly cytotoxic;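 note: NT is the 2HG producing partner of a matched IDH1 knockdown line; nearly all actives have a fitted effect of over 55% in size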
#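 750 cells/well, RPMI + 5% FBS; 2 h settle, compound pin-transfer, 48 h at 37 degrees C. CellTiter-Glo 10 min RT, luminescence. Normalized to DMSO and media-only wells.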
# IL-1B inflam inh = inhibitors of inflammasome signaling (IL-1 beta secretion); actives 4.7% (n = 360,000); AID 743279; activity change, % at 57.5 µM; THP-1 LPS/ATP IL-1B secretion, AlphaLISA, 16 h; active compounds read low; in the data active = activity change below about -50%; inconclusive = mostly about -30% to -49%
#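 THP-1 cells pretreated 1 hr with compounds (up to 57.5 uM final), then stimulated with LPS (250 ng/mL final) plus ATP (1.25 mM final); secreted IL-1B measured by AlphaLISA after 16 hr, decreased signal indicating inhibition.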
# ELG1 DNA repair = inhibitors of ELG1-dependent DNA repair in HEK293T cells; HEK293T ELG1-luciferase reporter, luminescence, 16 h; DNA damage induced by 5-fluorouridine; Potency, µM (titrated, usually from 46.1 µM), hits mostly inhibitors; actives 2.3% (n = 330,000); note: nearly all actives have a fitted effect of over 55% in size
#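 Overnight (16 hr) co-exposure of 2,000 cells/well to 5-fluorouridine and compound at 37 °C preceded detection. Luciferase was quantified via ONE-Glo luminescence; loss of signal denotes inhibition.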
# DT40 TDP1 CPT = DT40-hTDP1 cell growth loss with CPT; Potency, µM (top dose mostly 46.2 µM), usual class: inhibitors; AID 686979; chicken DT40 Tdp1-/-;hTDP1 cells + 20 nM CPT, ATP luminescence, 48 h; actives 12% (n = 420,000); note: nearly all actives have a fitted effect of over 55% in size
#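 Chicken DT40 Tdp1-/- cells complemented with human TDP1, 400 cells/well, exposed to compounds plus 20 nM camptothecin for at least 48 h at 37 C; viability read as ATP content by CellTiter-Glo luminescence.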
# TDP1 cell noCPT = qHTS for Inhibitors of human tyrosyl-DNA phosphodiesterase 1 (TDP1): qHTS in cells in absence of CPT. AID 686978, 2013. actives 15% (n = 420,000). Potency, µM (doses to about 46.2 µM), most hits filed as inhibitors. DT40 Tdp1-/- hTDP1 cells, no CPT, ATP luminescence, 48 h; note: nearly all actives have a fitted effect of over 55% in size
#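 Growth of hTDP1-complemented DT40 Tdp1-knockout cells is measured by ATP luminescence after at least 48 hr compound exposure at 37 °C, with DMSO substituting for the 20 nM CPT used in the parallel screen.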
# A number is an active result; . = inactive; ? = inconclusive; / = not tested or not shown. Rows were chosen to be rich in hits. Some 19% of all compounds tested hit in one or more screens of this group. Unless noted, calls come from the whole dose curve; as a rule, active = well fitted curve in the direction sought with a large enough effect; inconclusive = small, poorly fitted or top-dose-only effect, or another doubt; inactive = no such curve, though single readings can be large; an effect the other way counts as inactive or inconclusive.
SMILES,HT1080 IDH1KD tx,HT1080NT lethal,IL-1B inflam inh,ELG1 DNA repair,DT40 TDP1 CPT,TDP1 cell noCPT
CCN(C(=O)CSc1ncc2c(n1)-c1cc(Cl)ccc1N(Cc1ccccc1)S2(=O)=O)c1cccc(C)c1,/,/,/,/,?,16µM
COc1cc(/C=N/Nc2nc3ccccc3[nH]2)ccc1O,.,.,-105,?,6.5µM,4.6µM
CC1(C(=O)NS(=O)(=O)c2ccc(Cl)cc2)CCN1C(=O)c1ccccc1CCc1ccccc1 (centres undefined),.,.,.,/,.,.
O=C(NC(=S)NCCC1=CCCCC1)c1ccccc1Br,.,.,.,?,?,16µM
CCC(=O)C1=C(c2ccccc2)N(C(=O)CC)n2c(nnc2C2CCCCC2)S1,/,/,/,/,.,.
COc1ccc(-c2nc3ccccc3[nH]2)cc1,11.2µM,10µM,.,?,10.3µM,13µM
Cc1cccc(-c2cc(C(=O)Nc3cccnc3)c3ccccc3n2)c1,.,.,.,?,21µM,?
Oc1cc(CNC2CCCCC2)c(O)cc1CNC1CCCCC1,.,.,.,/,18.4µM,5.8µM
CN1C(=S)N(c2cccnc2)C(=O)/C1=C\c1ccc(C(C)(C)C)cc1,?,?,.,?,16.4µM,14.6µM
Cc1ccc(N2CCn3c2nc2c3c(=O)n(CCCc3ccccc3)c(=O)n2C)cc1C,/,/,/,/,.,.
Cc1cc(=O)oc2cc(NC(=O)c3cccc(S(=O)(=O)N(C)C)c3)ccc12,.,?,.,?,.,.
Cc1ccc(Nc2nc3ccccc3s2)c(C)c1,.,.,-62,?,?,?
N#C/C(=C\c1ccc(OC(=O)c2ccc(Br)s2)cc1)c1nc2ccccc2[nH]1,.,.,.,?,?,?
COc1cccc2sc(N3CCN(C(=O)c4ccco4)CC3)nc12,.,.,.,.,.,?
O=c1[nH]nc(-c2ccc([N+](=O)[O-])o2)c(=O)[nH]1,.,.,.,/,.,.
COc1ccc(Oc2ncc3nc(-c4ccc(Cl)cc4)c(=O)n(C)c3n2)cc1,/,/,/,/,.,.
O=C(NCc1cccc(C(F)(F)F)c1)N1CCN(C(=O)c2ccccc2)CC1,.,.,.,?,.,.
N#CC1=C(N)Oc2cc(N)ccc2C1c1ccc(Cl)cc1 (centres undefined),?,?,-74.7,.,.,.
CCC1=Nc2cc(C(=O)NC3CCCC3)ccc2Sc2ccc(Br)cc21,/,/,/,/,0.73µM,0.73µM
CC1CCc2c(sc(NC(=O)c3cc(-c4ccc(F)cc4)on3)c2C(N)=O)C1 (centres undefined),/,/,/,/,.,.
O=C(CCC1CCCCC1)Nc1ccc(C(=O)c2ccncc2)cc1,.,.,-92.2,.,?,?
FC(F)(F)c1ccc(Cl)c(NC(=S)N/N=C/c2ccccc2Cl)c1,.,.,.,.,?,?
O=C(Nc1ccc(Oc2ccccc2)cc1)c1ccc2sc([C@H]3C[C@H](O)[C@@H](CO)O3)nc2c1,2.6µM,7.3µM,.,/,?,21µM
COc1cccc(N/C(N)=N/c2nc(CSc3ccccn3)cc(=O)[nH]2)c1,/,/,/,.,/,/
CC(=O)N1CCc2cc(S(=O)(=O)CCC(=O)N(C)Cc3ccco3)ccc21,.,.,.,.,.,.
CCCCNC(=O)C1(C)CCN1C(=O)c1csnn1 (centres undefined),.,?,.,/,.,.
N#C/C(=C\C=C\c1ccccc1)C(=O)NCc1ccco1,?,?,-81,.,.,?
Cc1ccc(S(=O)(=O)c2nc(S(C)(=O)=O)sc2N2CCCCCC2)cc1,.,.,-54,.,.,.
CCOc1ccc(Sc2cc(C(=O)NCCCOC)c3ccccc3n2)cc1,/,/,/,/,21µM,16µM
